Compound activity deposited in PubChem by National Center for Advancing Translational Sciences (NCATS).
Rango dissoc inh – qHTS Assay for Inhibitors of RanGTP induced Rango (Ran-regulated importin-beta cargo) - Importin beta complex dissociation. Snurportin-1 (Homo sapiens) + GTP-binding nuclear protein Ran (Homo sapiens) + Importin …. Biochemical FRET Rango-importin beta, RanGTP-induced dissociation. Potency, µM (top dose mostly 46.1 µM). hit rate 0.071% among 340,000. AID 540253, 2011; calls by dose curve; further: nearly all actives have a fitted effect of over 45% in size
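FRET read at 45 min, room temperature: inhibitors block the CFP/YFP signal rise when RanGTP (0.6 uM Ran, 2 mM GTP, 0.2 uM RCC1) frees Rango (0.1 uM) from importin beta (0.25 uM). Pre-read after 5 min compound exposure flags interference.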
ELG1 DNA repair – qHTS screen for small molecules that inhibit ELG1-dependent DNA repair in human embryonic kidney (HEK293T) cells expressing luciferase-tagged ELG1. HEK293T ELG1-luciferase reporter, luminescence, 16 h; DNA damage induced by 5-fluorouridine. hit rate 2.3% among 330,000. Potency, µM (highest dose often 46.1 µM), actives largely listed as inhibitors; further: nearly all actives have a fitted effect of over 55% in size
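Luminescence from the luciferase reporter, measured 30 min after ONE-Glo reagent at room temperature, was the read-out. Beforehand, 2,000 cells per well were exposed for 16 hr at 37 °C to 5-fluorouridine together with compound or vehicle.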
PKM2 activator – qHTS Assay for Activators of Human Muscle isoform 2 Pyruvate Kinase | Pyruvate kinase PKM (Homo sapiens), P14618 | purified PKM2, Kinase-Glo ATP luminescence, activation; response scale: 0% is enzyme alone, no compound | Potency, µM (titrated, usually from 57.5 µM), hits mostly activators | hit rate 0.34% among 260,000 | AID 1631, 2009; further: nearly all actives have a fitted effect of over 55% in size
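hPK-M2, >95% pure; 0.1 mM ADP / 0.5 mM PEP final; imidazole pH7.2 buffer w/ 7 mM MgCl2, 50 mM KCl; 1 h RT; Kinase-Glo lum. Intermediate enzyme activity for dual inhibitor/activator qHTS.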
Tb PGK inh – qHTS Assay to Find Inhibitors of Phosphoglycerate Kinase; Phosphoglycerate kinase, glycosomal (Trypanosoma brucei brucei), P07378; PGK/GAPDH coupled, Kinase-Glo luminescence, 60 min; Potency, µM (highest dose often 57.5 µM), most hits filed as inhibitors; hit rate 0.043% among 380,000; further: nearly all actives have a fitted effect of over 60% in size
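Luminescent ATP detection (Kinase-Glo Plus) follows a 60-minute room-temperature incubation, with wells lacking PGK as controls. Buffer: 100 mM TEA (pH 7.6), 5 mM MgCl2, 0.01% Tween-20. Coupling enzyme GAPDH (100 nM final) supplies unstable 1,3-BPG in-well.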
Tb PFK inh – qHTS Assay to Find Inhibitors of T. brucei phosphofructokinase; T. brucei PFK, ADP-Glo luminescence; Potency, µM (top dose mostly 57.5 µM), actives largely listed as inhibitors; hit rate 0.17% among 330,000; further: nearly all actives have a fitted effect of over 60% in size
Target sequence (O15648 whole entry, looked up): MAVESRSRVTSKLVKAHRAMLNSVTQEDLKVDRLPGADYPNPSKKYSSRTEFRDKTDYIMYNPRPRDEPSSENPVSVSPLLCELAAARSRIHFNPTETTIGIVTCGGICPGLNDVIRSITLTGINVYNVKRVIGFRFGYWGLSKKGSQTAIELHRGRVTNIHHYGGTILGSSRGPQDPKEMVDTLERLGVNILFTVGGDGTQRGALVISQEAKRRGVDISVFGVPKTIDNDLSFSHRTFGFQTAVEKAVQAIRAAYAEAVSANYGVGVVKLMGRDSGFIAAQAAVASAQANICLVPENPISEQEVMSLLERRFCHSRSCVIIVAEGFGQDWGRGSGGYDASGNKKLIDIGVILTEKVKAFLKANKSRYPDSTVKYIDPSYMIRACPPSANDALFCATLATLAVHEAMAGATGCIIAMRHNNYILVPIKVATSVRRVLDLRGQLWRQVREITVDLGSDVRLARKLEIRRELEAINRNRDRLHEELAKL
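Luminescent ADP detection (ADP-Glo, two-step: ATP depletion then ADP-to-ATP conversion for luciferase) reported PFK activity after 45 min room-temperature reaction of 1.25 nM enzyme with 0.5 mM F6P and 0.1 mM ATP at pH 8.0.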
Rango-impB inh – qHTS Assay for Inhibitors of Rango (Ran-regulated importin-beta cargo) - Importin beta complex formation; Rango CFP/YFP FRET sensor + importin beta, 45 min; Potency, µM (top dose mostly 92.2 µM); hit rate 0.031% among 340,000; calls by dose curve; further: nearly all actives have a fitted effect of over 15% in size
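FRET biosensor Rango (snurportin 1 IBB between N-terminal EYFP and C-terminal Cerulean), 50 nM in PBS/1 mM DTT/0.02% Tween-20/0.1% BSA, preincubated 5 min RT with compound; 0.125 microM importin beta added, 45 min RT, CFP/YFP FRET ratio read.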
HeLa tox – Secondary assay for Activators of Human Pyruvate Kinase M2 isoform - Cell Titer Glo cytotoxicity assay. 230 tested, under 10 active. shares compounds with PKM2 activator. activity change, negative = cytotoxicity, % at 57.5 µM. AID 1898, 2009. HeLa viability, CellTiter-Glo ATP luminescence, 24 h
ELG1 FLuc counter – qHTS screen for small molecules that inhibit ELG1-dependent DNA repair: Hit Confirmation in Cell-Based Luciferin Assay; AID 624247, 2012; shares compounds with ELG1 DNA repair; hit rate 3% among 350; Potency, µM (top dose mostly 46.1 µM), actives largely listed as inhibitors; cell-free firefly luciferase luminescence counter-screen, ViewLux
ELG1 Luc conf – HTS assay for small molecules that inhibit ELG1-dependent DNA repair in human embryonic kidney (HEK293T) cells expressing luciferase-tagged ELG1: Hit Confirmation | shares compounds with ELG1 DNA repair | HEK293T ELG1-luciferase levels, luminescence; cells co-treated with 5-fluorouridine | hit rate 68% among 670 | AID 624248, 2012 | Potency, µM (top dose mostly 46.1 µM), actives largely listed as inhibitors; further: nearly all actives have a fitted effect of over 55% in size
ELG1-Luc MMS – inhibits ELG1-dependent repair under MMS stimulation in HEK293T cells | shares compounds with ELG1 DNA repair | HEK293T luciferase-tagged ELG1 level, MMS stimulated | Potency, µM (top dose mostly 46.1 µM), usual class: inhibitors | hit rate 53% among 670; further: nearly all actives have a fitted effect of over 60% in size
ELG1 5FU viab – qHTS screen for small molecules that inhibit ELG1-dependent DNA repair: Hit Confirmation with 5FU Viability; 670 tested, under 10 active; cell viability with 5-FU, ELG1-dependent repair; shares compounds with ELG1 DNA repair; Potency, µM (doses to about 46.1 µM), hits mostly cytotoxic; AID 624250, 2012;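 further: ELG1-luc HEK293T cells cotreated with 5-fluorouridine at 10 µM final; viability measured 16 h after compound addition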
ELG1 MMS cell – qHTS screen for small molecules that inhibit ELG1-dependent DNA repair: Hit Confirmation with MMS Viability | hit rate 33% among 670 | AID 624251, 2012 | Potency, µM (top dose mostly 46.1 µM), hits mostly cytotoxic | Cell viability with MMS, ELG1-dependent DNA repair | shares compounds with ELG1 DNA repair;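 further: ELG1-luc HEK293T cells co-treated with 10 µM MMS; viability read 16 h after compound addition; nearly all actives have a fitted effect of over 60% in size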
Cell viab unstim – qHTS screen for small molecules that inhibit ELG1-dependent DNA repair: Hit Confirmation with Unstimulated Viability Assay. Potency, µM (doses to about 45.9 µM), actives largely listed as cytotoxic. hit rate 8% among 900. shares compounds with ELG1 DNA repair. cell viability counter-screen, unstimulated, luminescence. AID 624252, 2012;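 further: compound exposure lasted 16 hours before reading; nearly all actives have a fitted effect of over 55% in size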
FLuc enzyme – qHTS screen for small molecules that inhibit ELG1-dependent DNA repair: Hit Confirmation in Biochemical Luciferin Assay | AID 624253, 2012 | Potency, µM (series often up to 57.5 µM), usual class: inhibitors | purified firefly luciferase, luminescence counter-screen | hit rate 10% among 350 | shares compounds with ELG1 DNA repair
A number is an active result; - = inactive; ? = inconclusive; . = not tested or not shown. An excerpt weighted towards active compounds, which were near 2.4% of everything screened. Unless noted, the call rests on the fitted dose curve; in most records, active means well fitted curve in the direction sought with a large enough effect; inconclusive means small, poorly fitted or top-dose-only effect, or another doubt; inactive means no such curve, though single readings can be large; an effect the other way counts as inactive or inconclusive.

SMILES	Rango dissoc inh	ELG1 DNA repair	PKM2 activator	Tb PGK inh	Tb PFK inh	Rango-impB inh	ELG1 Luc conf	ELG1-Luc MMS	ELG1 5FU viab	ELG1 MMS cell	Cell viab unstim	others
O=C(CSc1nnc(-c2cccnc2)o1)Nc1ccccn1	-	?	?	-	-	-	.	.	.	.	?	ELG1 FLuc counter=-;FLuc enzyme=-
O=C(c1cc(-c2ccc(Br)cc2)n[nH]1)N1CCN(S(=O)(=O)c2ccc(Br)cc2)CC1	.	.	.	-	.	.	.	.	.	.	.
COCCCNc1nc(N)c([N+](=O)[O-])c(Nc2cc(OC)ccc2OC)n1	-	1.8µM	-	-	-	-	1.1µM	?	?	-	-
C=CC[C@@H](CC(=O)NCCO)C(=O)NC[C@H](OC(=O)[C@@H](CC=C)Cc1ccc(F)cc1)c1ccccc1	-	3.3µM	.	-	-	-	?	14µM	?	-	-
Cc1cc(NC(=O)c2cnn3c(C(F)(F)F)cc(-c4ccccc4)nc23)no1	-	7.3µM	3.5µM	-	-	-	5µM	?	-	?	?	HeLa tox=-;ELG1 FLuc counter=-;FLuc enzyme=-
COc1ccc(NC(=O)c2ccc(NC(=O)CSc3nc(N)cc(=O)[nH]3)cc2)cc1	-	?	.	-	?	-	.	.	.	.	.
COc1ccc([C@H]2C[C@@H](n3cc(-c4ccc(F)cc4)nn3)[C@H](O)CN2CC2CCCCC2)cc1	.	.	.	-	.	.	.	.	.	.	.
O=C(c1ccc(Br)o1)N1CCN(c2ccc3nnc(-c4ccc(F)cc4)n3n2)CC1	-	?	-	-	-	-	.	.	.	.	.
Cc1cc(C(=O)NNc2ccc(F)cc2F)no1	-	4.11µM	-	-	-	?	-	-	-	-	-
Cc1ccc(Cn2ncc3c(N4CCN(CCc5ccccc5)CC4)ncnc32)cc1	-	3.7µM	-	-	-	-	?	3.5µM	-	4µM	?
CCOC(=O)C1=C(C)NC(C)=C(C(=O)OCC)C1C(=O)OCC(=O)NC1(C#N)CCCCC1	-	?	.	-	-	-	.	.	.	.	.
CC1(c2ccc(Cl)cc2)NC(=O)N(CC(=O)Nc2ccc(N3CCCCC3)cc2)C1=O (stereo not drawn)	-	-	.	-	-	-	.	.	.	.	.
O=C(CCNC(=O)c1ccc(Cl)cc1)Nc1ccccc1N1CCCC1	-	-	.	-	-	-	.	.	.	.	.
Cn1c(Cl)nc2ccccc21	-	?	-	-	-	-	.	.	.	.	.
CC(C)(C)c1ncc(S(=O)(=O)c2ccc(C(F)(F)F)cn2)c(N)n1	-	-	-	-	-	-	.	.	.	.	.
Cc1ccnc2c1ccc1cccnc12	?	?	.	-	-	-	.	.	.	.	.
CCN(CC)c1ccc(/C=c2\sc3nnc(-c4ccccc4Cl)n3c2=O)cc1	-	-	-	-	-	?	.	.	.	.	.
O=Cc1cn(CC(=O)Nc2ccc(F)cc2)c2ccccc12	-	3.7µM	-	-	-	-	-	3.1µM	-	14µM	-
CCn1c(SCC(=O)Nc2cccc(O)c2)nc2c1c(=O)n(C)c(=O)n2C	-	-	1.1µM	-	-	-	.	.	.	.	.	HeLa tox=-
COCCn1c(C)cc(C(=O)COC(=O)c2cccnc2SC)c1C	-	?	.	-	-	-	.	.	.	.	?	ELG1 FLuc counter=-;FLuc enzyme=0.52µM
CCn1c(=O)sc2cc(NS(=O)(=O)c3ccc(C)cc3)ccc21	.	.	.	-	.	.	.	.	.	.	.
CCOCCCNC(=O)C1CCN(c2cc(C)nc3c(-c4ccc(OC)c(OC)c4)c(C)nn23)CC1	-	2.6µM	-	-	-	-	?	-	?	-	-
CCOC(=O)c1c(NC(=O)Cn2cc([N+](=O)[O-])cn2)sc2c1CCC2	-	1.8µM	-	.	-	-	-	18µM	-	7.9µM	?
CSc1nsc(SC)c1C(=O)N1CCN(S(=O)(=O)c2ccc(C)cc2)C1C (stereo not drawn)	-	?	-	-	-	-	.	.	.	.	.
O=C(N/N=C/c1cn(Cc2ccccc2)c2ccccc12)c1cc(O)cc(O)c1	-	-	-	?	-	-	.	.	.	.	.
C=C(c1ccccc1)c1ccccc1N	-	-	.	-	-	-	.	.	.	.	.
